SMILES strings stand for the structures. For some assays here: Potency and affinity values are given separately. Calls of active or inactive are those of the source.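 The calls were made as follows, unless noted: active = primary screen hit whose fluorescence ratio, in both repeats, exceeds the weak agonist control mean by 3 SD; inactive = the rest.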

The test system of assay [1] is TRPC4 beta (transient receptor potential cation channel C4), mouse. Description: activators of mouse TRPC4 channel, confirmation, cell-based, Fluo4 calcium, HEK293 TRPC4beta/mu-opioid, duplicates, 10 µM (AID 2426;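 active = fluorescence ratio normalized to control raised more than 50% in primary screen plus both repeat runs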;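 as to activation: percent rise of integrated ratio over buffer wells lacking compound which define 0%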). As to conditions: Fluo4 calcium fluorescence, at 10 µM; hits give high values.
The subject of assay [2] is transient receptor potential cation channel C4 beta (TRPC4), mouse. Kind of assay: activators of mouse TRPC4 channel, confirmation, cell-based, second round, Fluo4, HEK293 TRPC4beta/mu-opioid, 1 µM (AID 2461;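 active = primary screen active and over 50% activation in each of two duplicate runs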;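 as to activation: 0% = wells without test compound as baseline of integrated fluorescence ratio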). The conditions noted are these: Fluo4 calcium fluorescence, at 1 µM; hits give high values.
Assay [3] has as its system TRPC4 (transient receptor potential cation channel C4 beta), mouse. Kind of assay: positive allosteric modulators of mouse TRPC4, confirmation, cell-based, second round, Fluo-4, HEK293 TRPC4beta/mu-opioid, 1 µM (AID 2554). The conditions noted are these: DAMGO EC20, Fluo-4 calcium flux, at 1 µM; hits give high values. (A change in cytosolic calcium serves as a functional read-out for many receptors and channels.)

Assay [4] concerns TRPC4 beta (transient receptor potential cation channel C4), mouse. Kind of assay: positive allosteric modulators of mouse TRPC4, confirmation, cell-based, Fluo-4, HEK293 TRPC4beta/mu-opioid (AID 2555;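 active = primary screen hit whose calcium fluorescence ratio, in both repeats, exceeds the weak agonist control mean by 3 SD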). As to conditions: DAMGO EC20, Fluo-4 calcium flux, at 10 µM; hits give high values.
Assay [5] has as its target Short transient receptor potential channel 4 (Mus musculus) (UniProt Q9QUQ5). Description: inhibitors of mouse TRPC4 channel, confirmation, cell-based, Fluo4, HEK293 TRPC4beta/mu-opioid (AID 2636;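 active = calcium signal cut by more than 3 SD below the full-agonist control yet still positive, in both repeats and the earlier primary screen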). As to conditions: DAMGO, Fluo4 calcium flux, at 10 µM; hits give high values.
The target is the same in assay [6]. Kind of assay: inhibitors of mouse TRPC4 channel, confirmation, cell-based, second round, Fluo4, HEK293 TRPC4beta/mu-opioid, 1 µM (AID 2637;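 active = calcium signal ratio cut to more than 3 SD under the fully stimulated control mean yet still positive, in both repeats and the primary screen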). The conditions noted are these: Fluo4 calcium flux, DAMGO, at 1 µM; hits give high values.
Assay [7] has the same target. Description: TRPC4 positive allosteric modulators, dose response, cell-based, HEK293 TRPC4/mu-opioid, Fluo-4 calcium, EC20 DAMGO (AID 434941;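 active = earlier screen potentiator hit that boosts the TRPC4 ion channel at some dose, with a dose response; inactive = no potentiation, no dose response, or not a prior hit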;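 also: calcium entry triggered by an EC20 dose of DAMGO at the co-expressed mu-opioid receptor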).
The target is the same in assay [8]. Description: mouse TRPC4 channel inhibitors, dose response, cell-based, HEK293 TRPC4/mu-opioid, Fluo-4 calcium (AID 434942;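 active = primary screen inhibitor hit that blocks the TRPC4 channel at some tested dose, yielding a dose curve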).
Assay [9] deals with Short transient receptor potential channel 6 (Mus musculus) (UniProt Q61143). Kind of assay: inhibition of mouse TRPC6 channel, confirmation, selectivity assay for TRPC4 inhibitor project, cell-based, HEK293, membrane potential dye, duplicate (AID 434948;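 active = active in primary screen and both duplicates, each dropping signal beyond three positive-control SD with fluorescence still positive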). The conditions noted are these: HEK293 TRPC6, membrane potential dye fluorescence, at 10 µM, stimulated with maximal-effect acetylcholine; hits give high values.
Sequence of Short transient receptor potential channel 6 (Mus musculus) (Q61143 whole entry, looked up): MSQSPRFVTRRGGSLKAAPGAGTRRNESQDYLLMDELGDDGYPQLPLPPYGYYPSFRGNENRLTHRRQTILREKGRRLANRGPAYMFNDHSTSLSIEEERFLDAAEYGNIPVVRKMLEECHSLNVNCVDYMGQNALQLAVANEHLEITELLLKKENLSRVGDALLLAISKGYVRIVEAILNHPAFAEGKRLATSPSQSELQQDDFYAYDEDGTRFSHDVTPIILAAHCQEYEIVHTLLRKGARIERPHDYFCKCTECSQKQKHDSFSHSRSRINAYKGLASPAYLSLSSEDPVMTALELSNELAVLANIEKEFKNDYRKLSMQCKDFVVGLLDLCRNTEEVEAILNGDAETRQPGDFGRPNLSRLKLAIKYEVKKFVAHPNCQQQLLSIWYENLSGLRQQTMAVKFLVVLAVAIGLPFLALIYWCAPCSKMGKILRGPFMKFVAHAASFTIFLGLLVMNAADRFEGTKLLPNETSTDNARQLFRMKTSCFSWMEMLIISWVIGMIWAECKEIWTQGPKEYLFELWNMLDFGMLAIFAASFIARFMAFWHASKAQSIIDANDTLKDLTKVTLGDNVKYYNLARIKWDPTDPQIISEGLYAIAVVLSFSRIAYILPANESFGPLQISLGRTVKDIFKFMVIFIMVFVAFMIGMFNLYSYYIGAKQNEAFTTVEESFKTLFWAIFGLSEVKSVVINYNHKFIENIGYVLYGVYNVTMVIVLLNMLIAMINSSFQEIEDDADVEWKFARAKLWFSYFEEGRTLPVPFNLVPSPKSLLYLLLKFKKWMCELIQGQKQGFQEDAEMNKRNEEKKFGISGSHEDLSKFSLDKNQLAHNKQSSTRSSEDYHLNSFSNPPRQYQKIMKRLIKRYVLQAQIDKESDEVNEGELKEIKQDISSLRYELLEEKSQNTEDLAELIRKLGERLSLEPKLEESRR

Assay [10] has the same target. Kind of assay: activation of mouse TRPC6 channel, confirmation, selectivity assay for TRPC4 activator project, cell-based, HEK293, membrane potential dye, duplicate (AID 434950;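 active = membrane potential signal rise above negative control mean plus 3 SD in both duplicates, also active in the earlier TRPC4 screen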;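 as to activation: 0% = buffer only wells and 100% = acetylcholine maximal-effect wells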). As to conditions: HEK293 TRPC6, membrane potential fluorescence, at 10 µM; hits give high values.
Assay [11] shares this target. Description: TRPC6 potentiation by TRPC4 potentiator hits, confirmation, selectivity assay for TRPC4 potentiator project, HEK293 cells, membrane potential dye, duplicate (AID 434952;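 active = compound raising the membrane signal above positive-control mean plus 3 SD in both repeats, and a primary screen hit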). The conditions noted are these: HEK293 TRPC6, membrane potential dye fluorescence, at 10 µM, maximal acetylcholine added after compound; hits give high values.
The target of assay [12] is Short transient receptor potential channel 4 (Mus musculus) (UniProt Q9QUQ5). Description: calcium flux activators in TRPC4/5HT1a cells, counter-screen for TRPC4 activator project, cell-based, second counter screen, HEK293 TRPC4/5HT1a, Fluo-4 (AID 434977;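 active = calcium signal rise above buffer-control mean plus 5 SD in both duplicates, and also a hit in the primary screen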;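 as to activation: plate controls were assay buffer for no effect and maximal serotonin response for full effect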). As to conditions: Fluo-4 calcium flux, at 10 µM; hits give high values.
Sequence of Short transient receptor potential channel 4 (Mus musculus) (Q9QUQ5 whole entry, looked up): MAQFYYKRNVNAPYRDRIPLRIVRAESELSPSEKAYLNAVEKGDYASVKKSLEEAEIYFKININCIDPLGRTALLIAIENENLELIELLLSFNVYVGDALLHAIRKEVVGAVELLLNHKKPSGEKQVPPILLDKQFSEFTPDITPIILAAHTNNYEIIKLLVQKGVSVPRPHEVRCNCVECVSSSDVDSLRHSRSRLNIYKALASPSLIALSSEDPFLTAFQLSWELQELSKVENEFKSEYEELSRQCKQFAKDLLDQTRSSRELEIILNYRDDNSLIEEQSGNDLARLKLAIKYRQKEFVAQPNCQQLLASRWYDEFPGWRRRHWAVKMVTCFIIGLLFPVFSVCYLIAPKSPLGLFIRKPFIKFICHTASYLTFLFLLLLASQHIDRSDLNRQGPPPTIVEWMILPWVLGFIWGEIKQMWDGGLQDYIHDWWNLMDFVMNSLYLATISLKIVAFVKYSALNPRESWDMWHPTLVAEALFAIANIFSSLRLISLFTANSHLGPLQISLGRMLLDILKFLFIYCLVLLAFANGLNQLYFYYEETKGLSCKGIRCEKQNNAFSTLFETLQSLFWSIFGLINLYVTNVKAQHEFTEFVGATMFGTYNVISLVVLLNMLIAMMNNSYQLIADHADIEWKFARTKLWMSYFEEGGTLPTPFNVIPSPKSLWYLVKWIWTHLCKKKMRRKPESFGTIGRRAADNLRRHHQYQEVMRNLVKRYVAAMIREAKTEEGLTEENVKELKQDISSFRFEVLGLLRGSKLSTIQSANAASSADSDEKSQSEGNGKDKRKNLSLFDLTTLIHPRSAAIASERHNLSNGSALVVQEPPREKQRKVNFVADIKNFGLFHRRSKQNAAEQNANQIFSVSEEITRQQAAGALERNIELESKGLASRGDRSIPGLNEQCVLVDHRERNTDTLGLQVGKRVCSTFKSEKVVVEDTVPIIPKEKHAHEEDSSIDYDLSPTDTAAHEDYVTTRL
The nature of assay [13]: calcium flux inhibitors in TRPC4/5HT1a cells, confirmation, counter-screen for TRPC4 inhibitor project, cell-based, second counter screen, HEK293 TRPC4/5HT1a, Fluo-4 (AID 434978;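 active = primary screen active whose calcium signal fell more than 3 SD beyond the full-serotonin control mean in both duplicate plates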;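 also: serotonin given first at submaximal then at maximal dose after compound preincubation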). As to conditions: Fluo-4 calcium flux, at 10 µM, serotonin added to trigger calcium flux; hits give high values.
The test system of assay [14] is TRPC4 (mouse), co-expressed with 5HT1a in HEK293. Description: calcium flux potentiators in TRPC4/5HT1a cells, confirmation, counter-screen for TRPC4 potentiator project, cell-based, second counter screen, HEK293 TRPC4/5HT1a, Fluo-4 (AID 434979;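 active = signal rise over 3 SD above mean of control wells given weak agonist, in both repeats and first screen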). The conditions noted are these: Fluo-4 calcium flux, at 10 µM, serotonin added at its EC20 dose; hits give high values.
Assay [15] can be described thus: calcium flux activation in mu-opioid HEK293 cells, confirmation, counter-screen for TRPC4 activator project, cell-based, HEK293 mu-opioid receptor line (AID 449723;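 active = hit in primary screen, with calcium signal over 5 SD above buffer well mean in both duplicates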;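 also: counter screen cells carry the mu-opioid receptor alone and lack TRPC4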). The conditions noted are these: Fluo-4 calcium fluorescence, at 10 µM; hits give high values.
Assay [16] is described as follows: calcium flux enhancement in mu-opioid HEK293 cells, confirmation, counter-screen for TRPC4 allosteric potentiator project, cell-based, HEK293 mu-opioid receptor line (AID 449724;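 active = calcium signal rise more than 3 SD above the low-dose agonist control mean, in both duplicate plates and the primary screen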;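 also: HEK293 cells carrying mu-opioid receptor only with no TRPC4 channel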). The conditions noted are these: Fluo-4 calcium flux, at 10 µM, compound added before EC20 DAMGO stimulus; hits give high values.

For `CC(C)Cc1ccc(CN2CCCC(NC(=O)CCn3cnnn3)C2)cc1` (centres undefined), the activation was 111% (active) in assay [1] and 27.9% (active) in assay [12]. For the same compound, the outcome in [2], in assay [3], in assay [4], in [5], in assay [6] and in [7] was inactive. Besides, the result in assay [8], in assay [9], in [10], in assay [11], in assay [13] and in assay [14] was inactive. The outcome in [15] and in assay [16] was inactive.

For `CCn1c(CN2CCN(Cc3ccc(C)cc3)C(CCO)C2)nc2ccccc21` (centres undefined), the activation in assay [1] was 129% (active); in assay [2], 73% (active); in assay [10], 61.5% (active); in assay [12], 32.4% (active). Besides, the result in assay [3], in [4], in [5], in assay [6], in [7] and in assay [8] was inactive. Moreover, the call in [9], in [11], in [13], in assay [14], in assay [15] and in assay [16] was inactive.

Regarding `Cc1sc2ncnc(NCC(c3ccco3)N(C)C)c2c1C` (centres undefined), the figures for the activation in assay [1], in [2] and in assay [12] were 202% (active), 116% (active) and 91.1% (active), respectively. Further, the outcome in assay [3], in assay [4], in assay [5], in assay [6], in assay [7] and in [8] was inactive. The result in assay [9], in assay [10], in assay [11], in [13], in [14] and in assay [15] was inactive. In addition, in assay [16], the outcome was inactive.

In the case of `CN(C)CCNC(=O)c1scc2c1CCCC2`, the outcome in [1], in [2], in [3], in [4], in assay [5] and in assay [6] was inactive. Moreover, the result in assay [7], in assay [8], in assay [9], in assay [11], in assay [13] and in assay [14] was inactive. Besides, the result in assay [15] and in [16] was inactive. Further, the activation in assay [10] was 41.5% (active); in assay [12], 19.6% (active).

As to `O=C(NC1CCCN(Cc2ccc(Cl)cc2)C1)C1CCC1` (centres undefined), the activation was 120% (active) in assay [1], 58% (active) in assay [2], 47.5% (active) in [10] and 39.7% (active) in [12]. In addition, the outcome in [3], in [4], in assay [5], in assay [6], in assay [7] and in [8] was inactive. For the same compound, the call in [9], in [11], in assay [13], in assay [14], in [15] and in [16] was inactive.

With `O=c1c(Cc2ccccc2)c(O)ccn1CCc1cnc[nH]1`, the activation in assay [1] is 134% (active); in assay [12], 39.3% (active). Moreover, the outcome in assay [2], in [3], in assay [4], in assay [5], in assay [6] and in [7] was inactive. For the same compound, the result in assay [8], in [9], in assay [10], in assay [11], in assay [13] and in [14] was inactive. Moreover, the result in assay [15] and in [16] was inactive.

As for `CC12CCCCN1CCCc1c2[nH]c2ccccc12` (centres undefined), the result in [1], in assay [2], in [3], in [4], in assay [5] and in assay [6] was inactive. For the same compound, the outcome in [7], in assay [8], in assay [9], in assay [11], in [13] and in assay [14] was inactive. Also, the outcome in assay [15] and in assay [16] was inactive. The activation is 35% (active) in assay [10] and 8.77% (active) in assay [12].

`CSc1ccc(C(=O)NCC(c2ccco2)N(C)C)cc1[N+](=O)[O-]` (centres undefined): the figures for the activation in [1], in assay [2] and in [12] were 341% (active), 228% (active) and 45.6% (active), respectively. For the same compound, the result in assay [3], in [4], in [5], in assay [6], in assay [7] and in [8] was inactive. In addition, the outcome in [9], in [10], in assay [11], in assay [13], in assay [14] and in assay [15] was inactive. Moreover, in assay [16], the outcome was inactive.

As to `CCN(CC)CCCNC(=O)c1cc2c(-c3ccc(Cl)cc3)nn(C)c2s1`, the outcome in assay [1], in [2], in [4], in assay [5], in [6] and in assay [7] was inactive. Besides, the outcome in [8], in assay [9], in assay [10], in [11], in [13] and in [15] was inactive. For the same compound, the result in assay [16] was inactive. In addition, the potentiation in assay [3] was 13% (active); in assay [14], 31.3% (active). In assay [12], the activation is 12.6% (active).

As to `COc1ccc(C(CNc2nc(-c3cccnc3)nc3ccccc23)N(C)C)cc1` (centres undefined), the activation in assay [1] was 235% (active); in assay [2], 84% (active); in assay [12] it was 18% (active). The outcome in assay [3], in [4], in assay [5], in assay [6], in [7] and in assay [8] was inactive. Also, the result in [9], in assay [10], in assay [11], in assay [13], in [14] and in assay [15] was inactive. In assay [16], the result was inactive.

Regarding `CCOC(=O)C1(CCOc2ccccc2)CCN(Cc2cc(OC)ccc2OC)CC1`, the results for the activation in assay [1] and in [10] were 68% (active) and 118% (active), respectively. Further, the result in [2], in assay [3], in [4], in assay [5], in [6] and in assay [7] was inactive. In addition, the outcome in assay [8], in [9], in assay [11], in assay [12], in assay [13] and in assay [14] was inactive. Besides, the outcome in [15] and in [16] was inactive.

For `CN(CCc1ccccn1)C(=O)CC1C(=O)NCCN1Cc1cccc(F)c1` (centres undefined), the activation is 214% (active) in [1] and 60.9% (active) in assay [12]. Also, the outcome in assay [2], in [3], in assay [4], in assay [5], in assay [6] and in assay [7] was inactive. Further, the result in assay [8], in assay [9], in assay [10], in assay [11], in assay [13] and in [14] was inactive. For the same compound, the outcome in [15] and in [16] was inactive.

Regarding `CCCN(CCC(=O)Nc1cc(OC)cc(OC)c1)CC1CC1`, the activation in [1] is 180% (active); in [2], 69% (active); in assay [10] it was 49% (active); in assay [12], 54.9% (active). Also, the outcome in [3], in assay [4], in [5], in assay [6], in assay [7] and in [8] was inactive. The outcome in assay [9], in assay [11], in assay [13], in assay [14], in assay [15] and in assay [16] was inactive.

Take `CCN1CCN(c2ccc(S(=O)(=O)N3CCOCC3)cc2NC(=O)/C=C/c2ccc(OC)cc2OC)CC1`: the activation in [1] is 112% (active); in assay [12] it was 6.55% (active). Further, the result in [2], in assay [3], in assay [4], in [5], in [6] and in assay [7] was inactive. Besides, the result in assay [8], in [9], in assay [10], in assay [11], in assay [13] and in [14] was inactive. Moreover, the result in assay [15] and in [16] was inactive.
